We go through seven compounds from PubChem BioAssay (EPA / NIEHS).

Test [1] can be described thus: BSK_hDFCGF_SRB: Viability Assessment in the BioMAP Diversity Plus: hDFCGF Assay (AID 2283061).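 Also: cells exposed to compound for 24 h before the read.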 The conditions noted are these: primary human foreskin fibroblasts. An outline of the steps:
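Cells were dosed with test chemical, cultured 24 h, fixed with 10% TCA, then stained with 0.1% SRB and read at 560 nm. The fibroblasts were human foreskin primary cells, and DMSO served as baseline.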

Read-out in test [2]: TIMP metallopeptidase inhibitor 1 (TIMP1), TIMP1 (gene 7076)
Description: BSK_hDFCGF_TIMP1: BioMAP Diversity Plus: hDFCGF Assay for TIMP metallopeptidase inhibitor 1 (TIMP1) Biomarker Activity (AID 2283062). The conditions noted are these: primary human foreskin fibroblasts; actives raise or lower the signal. An outline of the steps:
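Fibroblasts from human foreskin are treated with test chemical and harvested at 24 h. TIMP-1 is quantified by ELISA, and gain or loss of signal is scored against DMSO.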

Read-out in test [3]: Monokine induced gamma interferon (MIG), CXCL9 (gene 4283)
Description: BSK_hDFCGF_MIG: BioMAP Diversity Plus: hDFCGF Assay for Monokine induced gamma interferon (MIG) Biomarker Activity (AID 2283063). The conditions noted are these: primary human foreskin fibroblasts; actives raise or lower the signal. In short, it runs like this:
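MIG signal, determined by ELISA, reflects 24 h chemical exposure of human skin primary fibroblasts. DMSO serves as negative control and baseline.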

Read-out in test [4]: Matrix Metallopeptidase 1 (MMP1), MMP1 (gene 4312)
Description: BSK_hDFCGF_MMP1: BioMAP Diversity Plus: hDFCGF Assay for Matrix Metallopeptidase 1 (MMP1) Biomarker Activity (AID 2283064). The conditions noted are these: primary human foreskin fibroblasts; actives raise or lower the signal. In short, it runs like this:
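Primary human foreskin fibroblasts exposed to chemicals for 24 h; MMP1 measured by ELISA. Cytotoxicity tracked by SRB staining in parallel cultures; bidirectional fit relative to DMSO.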

Read-out in test [5]: Vascular cell adhesion molecule 1 (VCAM1), VCAM1 (gene 7412)
Description: BSK_hDFCGF_VCAM1: BioMAP Diversity Plus: hDFCGF Assay for Vascular cell adhesion molecule 1 (VCAM1) Biomarker Activity (AID 2283065).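 As to AC50: VCAM-1 protein level quantified by ELISA after 24 h chemical exposure.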 The conditions noted are these: primary human foreskin fibroblasts; actives raise or lower the signal. An outline of the steps: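 Cells are dosed, cultured for 24 h, then VCAM-1 is quantified by ELISA; signal increases and decreases are both fitted relative to DMSO.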

Read-out in test [6]: Plasminogen activator inhibitor-1 (PAI1), SERPINE1 (gene 5054)
Description: BSK_hDFCGF_PAI1: BioMAP Diversity Plus: hDFCGF Assay for Plasminogen activator inhibitor-1 (PAI1) Biomarker Activity (AID 2283066). Particulars: primary human foreskin fibroblasts; actives raise or lower the signal. In short, it runs like this: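 Human foreskin fibroblast primary cells, 24 h chemical exposure; PAI-1 measured by ELISA. Bidirectional fitting relative to DMSO; parallel cultures stained with SRB for total protein to flag overt cytotoxicity.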

Read-out in test [7]: Intercellular Adhesion Molecule 1 (ICAM1), ICAM1 (gene 3383)
Description: BSK_KF3CT_ICAM1: BioMAP Diversity Plus: KF3CT Assay for Intercellular Adhesion Molecule 1 (ICAM1) Biomarker Activity (AID 2283067). The conditions noted are these: primary human keratinocytes with fibroblasts; actives raise or lower the signal. In short, it runs like this: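 Dose the keratinocyte/fibroblast co-culture, wait 24 h, measure ICAM-1 by ELISA, then fit increases or decreases against DMSO. Cytotoxicity is checked in parallel cultures by SRB total-protein staining.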

Read-out in test [8]: Interferon-gamma inducible Protein 10 (IP10), CXCL10 (gene 3627)
Description: BSK_KF3CT_IP10: BioMAP Diversity Plus: KF3CT Assay for Interferon-gamma inducible Protein 10 (IP10) Biomarker Activity (AID 2283068). Particulars: primary human keratinocytes with fibroblasts; actives raise or lower the signal. An outline of the steps: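 KF3CT co-culture (keratinocytes + foreskin fibroblasts), 24 h compound, IP-10 by ELISA; bidirectional fit vs DMSO baseline.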

Test [9] can be described thus: BSK_KF3CT_SRB: Viability Assessment in the BioMAP Diversity Plus: KF3CT Assay (AID 2283069).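 Also: fitted for both signal gain and loss against DMSO baseline.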 Particulars: primary human keratinocytes with fibroblasts. An outline of the steps:
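Human keratinocyte and foreskin fibroblast co-culture exposed to chemical for 24 h. Total protein measured in parallel cultures by 0.1% sulforhodamine B staining after 10% TCA fixation, read at 560 nm; bidirectional fit relative to DMSO.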

Read-out in test [10]: Interleukin-1 alpha (IL1a), IL1A (gene 3552)
Description: BSK_KF3CT_IL1a: BioMAP Diversity Plus: KF3CT Assay for Interleukin-1 alpha (IL1a) Biomarker Activity (AID 2283070). The conditions noted are these: primary human keratinocytes with fibroblasts; actives raise or lower the signal. In short, it runs like this:
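Primary human keratinocyte plus foreskin fibroblast co-culture, dosed and measured at 24 h in 96-well plates. IL-1a level quantified by ELISA; bidirectional fit relative to DMSO.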

Read-out in test [11]: TIMP metallopeptidase inhibitor 2 (TIMP2), TIMP2 (gene 7077)
Description: BSK_KF3CT_TIMP2: BioMAP Diversity Plus: KF3CT Assay for TIMP metallopeptidase inhibitor 2 (TIMP2) Biomarker Activity (AID 2283071). The conditions noted are these: primary human keratinocytes with fibroblasts; actives raise or lower the signal. An outline of the steps:
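Co-culture of human primary keratinocytes and foreskin fibroblasts, measured 24 h after chemical dosing. TIMP-2 quantified by ELISA and fitted in both directions relative to DMSO. Cytotoxicity checked in parallel cultures by SRB total-protein staining.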

Read-out in test [12]: C-C motif chemokine 2 (Homo sapiens) (UniProt P13500)
Description: BSK_KF3CT_MCP1: BioMAP Diversity Plus: KF3CT Assay for Monocyte Chemoattractant Protein 1 (MCP1/CCL2) Biomarker Activity (AID 2283073). Particulars: primary human keratinocytes with fibroblasts; actives raise or lower the signal. In short, it runs like this:
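Keratinocytes and foreskin fibroblasts were co-cultured, dosed with chemical, and sampled 24 h later. MCP-1 was quantified by ELISA, and the endpoint was analyzed with bidirectional fitting using DMSO as negative control.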

Read-out in test [13]: Matrix Metallopeptidase 9 (MMP9), MMP9 (gene 4318)
Description: BSK_KF3CT_MMP9: BioMAP Diversity Plus: KF3CT Assay for Matrix Metallopeptidase 9 (MMP9) Biomarker Activity (AID 2283074). Particulars: primary human keratinocytes with fibroblasts; actives raise or lower the signal. An outline of the steps:
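Human keratinocyte and foreskin fibroblast co-culture exposed to chemicals for 24 h; MMP9 biomarker measured by ELISA, bidirectional fitting relative to DMSO; cytotoxicity tracked by SRB total protein staining in parallel cultures.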

Read-out in test [14]: urokinase plasminogen activator (uPA), PLAU (gene 5328)
Description: BSK_KF3CT_uPA: BioMAP Diversity Plus: KF3CT Assay for urokinase plasminogen activator (uPA) Biomarker Activity (AID 2283075). Particulars: primary human keratinocytes with fibroblasts; actives raise or lower the signal. An outline of the steps:
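Primary human keratinocyte/foreskin fibroblast co-culture exposed to chemical; uPA measured by ELISA at 24 h. Bidirectional fit versus DMSO, with parallel SRB total-protein staining for cytotoxicity.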

Read-out in another test: CD40, CD40 (gene 958)
Description: BSK_LPS_CD40: BioMAP Diversity Plus: LPS Assay for CD40 Biomarker Activity (AID 2283076). The conditions noted are these: primary human HUVEC with PBMC; actives raise or lower the signal. An outline of the steps: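 CD40 signal, measured by ELISA, is fitted in both directions relative to DMSO vehicle. The system is an LPS-driven human vascular primary co-culture of endothelial cells and PBMC, sampled 24 h after compound addition.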

Read-out in test [15]: E-selectin (Homo sapiens) (UniProt P16581)
Description: BSK_LPS_Eselectin: BioMAP Diversity Plus: LPS Assay for Eselectin Biomarker Activity (AID 2283077). The conditions noted are these: primary human HUVEC with PBMC; actives raise or lower the signal. In short, it runs like this: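 Signal of E-selectin, detected by ELISA, served as the endpoint; cells were umbilical vein endothelium with PBMC, read 24 h after treatment. DMSO defined baseline, and both increases and decreases were fitted.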

Read-out in test [16]: Interleukin-8 (IL8), CXCL8 (gene 3576)
Description: BSK_LPS_IL8: BioMAP Diversity Plus: LPS Assay for Interleukin-8 (IL8) Biomarker Activity (AID 2283078). Particulars: primary human HUVEC with PBMC; actives raise or lower the signal. In short, it runs like this:
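Endothelial cells and PBMC from human donors are co-cultured, treated with chemicals and LPS, then assayed for IL-8 by ELISA after 24 h. Parallel SRB staining (0.1% SRB after 10% TCA fixation, 560 nm) flags cytotoxicity.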

A short description of test [17]: BSK_LPS_SRB: Viability Assessment in the BioMAP Diversity Plus: LPS Assay (AID 2283079).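 Also: total protein by sulforhodamine B absorbance as a cytotoxicity measure; measured one day after compound addition; fitted in both directions against DMSO so loss or gain of signal counts.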 Particulars: primary human HUVEC with PBMC. An outline of the steps: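 Overt cytotoxicity was gauged by sulforhodamine B total-protein staining in a primary human vascular endothelial and mononuclear cell co-culture 24 h post-dosing. Activity was fitted in both directions relative to DMSO.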

Read-out in test [18]: Interleukin-1 alpha (IL1a), IL1A (gene 3552)
Description: BSK_LPS_IL1a: BioMAP Diversity Plus: LPS Assay for Interleukin-1 alpha (IL1a) Biomarker Activity (AID 2283080). The conditions noted are these: primary human HUVEC with PBMC; actives raise or lower the signal. In short, it runs like this:
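Measured: IL-1 alpha via ELISA at 24 h in LPS-activated human umbilical vein endothelium–PBMC co-culture. Baseline: DMSO, bidirectional fitting.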

The structures appear in SMILES notation. Calls of active or inactive are those of the source. The calls were made as follows: active = hit-call score of the fitted dose curve at least 0.9, where 1 is the maximum; inactive = score below 0.9.

E-selectin (Homo sapiens), sequence (P16581 whole entry, looked up): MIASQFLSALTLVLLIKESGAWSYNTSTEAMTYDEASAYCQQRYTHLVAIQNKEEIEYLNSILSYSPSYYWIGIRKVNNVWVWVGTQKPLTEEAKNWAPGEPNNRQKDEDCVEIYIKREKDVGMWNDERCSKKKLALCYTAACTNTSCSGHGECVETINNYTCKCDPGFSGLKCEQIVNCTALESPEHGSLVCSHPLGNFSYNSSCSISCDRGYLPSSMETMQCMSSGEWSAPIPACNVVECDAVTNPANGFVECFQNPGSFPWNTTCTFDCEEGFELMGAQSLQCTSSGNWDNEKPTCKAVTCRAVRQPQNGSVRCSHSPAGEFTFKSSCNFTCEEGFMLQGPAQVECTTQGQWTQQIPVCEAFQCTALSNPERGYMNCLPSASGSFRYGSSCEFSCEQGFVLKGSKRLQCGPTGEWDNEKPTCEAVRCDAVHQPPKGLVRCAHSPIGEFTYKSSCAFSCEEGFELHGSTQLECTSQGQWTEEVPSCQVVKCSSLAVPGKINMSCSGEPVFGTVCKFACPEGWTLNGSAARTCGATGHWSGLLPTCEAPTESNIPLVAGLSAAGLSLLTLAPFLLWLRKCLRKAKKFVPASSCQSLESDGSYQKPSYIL

As to `CCCCCOC(C)=O`, the outcome in [1], in test [2], in test [3], in test [4], in [5] and in test [6] was inactive. In addition, the outcome in test [7], in test [8], in [9], in test [10], in [11] and in [12] was inactive. Besides, the outcome in test [13] was “inactive”; in test [14] it was “inactive”; with CD40, CD40 (gene 958) it was “inactive”; in test [15], “inactive”; in [16], “inactive”; in test [17], “inactive”. The outcome in test [18] was inactive.

Turning to `CC(=O)c1ccccc1`, the outcome in test [1], in test [2], in [3], in test [4], in test [5] and in test [6] was inactive. The result in test [7], in test [8], in test [9], in test [10], in test [11] and in test [12] was inactive. The outcome in test [13] was “inactive”; in [14] it was “inactive”; with CD40, CD40 (gene 958) it was “inactive”; in test [15], “inactive”; in test [16], “inactive”; in test [17] it was “inactive”. In [18], the result was inactive.

As to `CCCOc1ccc(S(=O)(=O)N2CCN(CC)CC2)cc1-c1nc2c(CC)n(Cc3ccccn3)nc2c(=O)[nH]1`, the result in test [1], in test [2], in test [3], in [4], in [5] and in test [6] was inactive. The result in [7], in test [8], in test [9], in test [10], in [11] and in [12] was inactive. For the same compound, the outcome is “inactive” in test [13]; “inactive” in test [14]; “inactive” with CD40, CD40 (gene 958); “inactive” in test [15]; “inactive” in test [16]; “inactive” in [17]. Further, in test [18], the result was inactive.

`c1ccc2c(c1)-c1cccc3c1c-2cc1ccccc13`: the outcome in test [1], in test [2], in test [3], in [5], in test [6] and in test [7] was inactive. The outcome in [8], in test [9], in [10], in test [11], in [12] and in test [13] was inactive. The outcome is “inactive” in [14]; “inactive” in the test with CD40, CD40 (gene 958); “inactive” in [15]; “inactive” in test [16]; “inactive” in test [17]; “inactive” in [18]. In addition, the AC50 (in general, the concentration giving half of the maximal activity seen) in [4] was 6.72 µM (active).

In the case of `OCc1ccccc1`, the outcome in [1], in [2], in test [3], in test [4], in test [5] and in test [6] was inactive. Besides, the result in [7], in test [8], in test [9], in test [10], in [11] and in test [12] was inactive. Further, the outcome in test [13] was “inactive”; in [14], “inactive”; in the test with CD40, CD40 (gene 958), “inactive”; in [15] it was “inactive”; in test [16] it was “inactive”; in test [17] it was “inactive”. For the same compound, the result in [18] was inactive.

Take `CCCCN1C(=O)[C@@H]([C@H](O)C2CCCCC2)NC(=O)C12CCN(Cc1ccc(Oc3ccc(C(=O)O)cc3)cc1)CC2`: the AC50 in test [1] was 20 µM (active); in test [4], 7.18 µM (active); in test [5] it was 31 µM (active). The outcome in test [2], in [3], in test [6], in test [7], in [8] and in [9] was inactive. Also, the outcome in [10] was “inactive”; in test [11], “inactive”; in test [12] it was “inactive”; in [13], “inactive”; in test [14], “inactive”; with CD40, CD40 (gene 958), “inactive”. Further, the outcome in [15], in [16], in test [17] and in test [18] was inactive.

`O=C(Cl)C(F)(F)C(F)(F)C(F)(F)C(=O)Cl`: the result in test [1], in [2], in test [3], in [4], in test [5] and in test [6] was inactive. Besides, the result in test [7], in [8], in test [9], in test [10], in test [11] and in [12] was inactive. Also, the outcome was “inactive” in test [13]; “inactive” in test [14]; “inactive” with CD40, CD40 (gene 958); “inactive” in [15]; “inactive” in test [16]; “inactive” in test [17]. Also, the result in [18] was inactive.
